Source: PubChem (The Scripps Research Institute Molecular Screening Center)
SRC1 TRFRET art = counter-screen for PPARgamma SRC-1 recruitment agonists: TR-FRET artefact; TR-FRET detection artefact counter-screen, emission ratio; hits give high values; AID 1051; TR-FRET ratio at 8 µM; 99,000 tested, 0.34% active; in the data active means TR-FRET ratio above about 2300
PPARg SRC-3 ag = promotes SRC-3 coactivator recruitment by human PPARgamma | biochemical PPARgamma/SRC-3 coactivator recruitment assay | activation, % at 8 µM | 200,000 tested, 0.26% active | AID 731; in the data active means activation above about 23%;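 further: 0% = DMSO and 100% = reference agonist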
TR-FRET SRC-2 ct = flags TR-FRET format artefacts in PPARgamma SRC-2 recruitment agonist screen | TR-FRET artefact counter-screen; hits give high values | TR-FRET ratio at 8 µM | 200,000 tested, 0.4% active
PPARg SRC-1 ag = agonists of human PPARgamma SRC-1 coactivator recruitment. P37231. PPARgamma-SRC-1 coactivator recruitment biochemical assay. activation, % at 8 µM. 200,000 tested, 0.41% active. AID 631; in the data active means activation above about 19%;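 further: 0% = DMSO and 100% = reference agonist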
PPARg SRC-2 ag = agonists of SRC-2 recruitment by human PPARgamma | PPARgamma LBD-SRC-2 recruitment, biochemical | activation, % at 8 µM | 200,000 tested, 0.34% active; in the data active means activation above about 22%;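 further: 0% = vehicle and 100% = reference agonist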
SRC3 TRFRET art = flags TR-FRET format artefacts in PPARgamma SRC-3 recruitment agonist screen; TR-FRET ratio at 8 µM; TR-FRET artefact counter-screen, PPARgamma/SRC-3 format; hits give high values; AID 1048; 99,000 tested, 0.39% active
PPARg SRC2 conf = confirmation of agonists of SRC-2 recruitment by human PPARgamma. shares compounds with PPARg SRC-3 ag. biochemical SRC-2 recruitment by PPARgamma. activation, % at 8 µM. 790 tested, 52% active; in the data active means activation above about 22%;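 further: 0% = vehicle alone and 100% = reference agonist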
PPARg SRC1 ag = human PPARgamma SRC-1 recruitment agonism, confirmation; shares compounds with PPARg SRC-3 ag; PPARgamma–SRC-1 coactivator recruitment biochemical assay; activation, % at 8 µM; 790 tested, 43% active; in the data active means activation above about 20%;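 further: 0% = vehicle wells and 100% = reference agonist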
PPARg SRC3 conf = confirmation of agonists of SRC-3 recruitment by human PPARgamma. shares compounds with PPARg SRC-3 ag. biochemical PPARgamma-SRC-3 coactivator recruitment, agonist mode. activation, % at 8 µM. 790 tested, 29% active; in the data active means activation above about 24%;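 further: 0% = vehicle wells and 100% = reference agonist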
* hit, by the source's call; . = no result given. The list is not random: actives were taken first. Their share in the collection is about 0.9%. Unless noted, no stated cut-off is given here; in the data, active means TR-FRET ratio above about 2000; inactive means the rest.

SMILES	SRC1 TRFRET art	PPARg SRC-3 ag	TR-FRET SRC-2 ct	PPARg SRC-1 ag	PPARg SRC-2 ag	SRC3 TRFRET art	PPARg SRC2 conf	PPARg SRC1 ag	PPARg SRC3 conf
C=CCSC1=Nc2cc(OC)c(OC)cc2C2=NC(=O)CN12	1868	10.1	1797	20.9*	15.0	1730	29.3*	18.5	17.9
N#Cc1ccc(-c2ccc3c(c2)OCO3)nc1SCC(=O)OCc1ccccc1	.	46.1*	1976*	39.6*	10.2	.	50.6*	42.6*	25.2*
ClCc1csc(-c2ccccc2Cl)n1	2229	17.4	2108*	18.9	25.4*	2168*	27.6*	21.8*	17.4
N#CCCSc1ncnc2c1oc1ccccc12	.	35.7*	2279*	19.9*	41.1*	.	30.9*	21.4*	22.1
CCOC(=O)CCS(=O)(=O)c1nc(-c2ccccc2)cc(C(F)(F)F)n1	.	12.7	1475	15.4	15.1	.	.	.	.
COc1cccc(N2CCN(C(=O)CSc3ccc(F)cc3)CC2)c1	1961	1.6	1703	1.7	8.5	1613	.	.	.
Cc1cccc(NC(=O)CNC(=O)COc2ccc(C(=O)c3ccc(F)cc3)cc2)c1C	1970	3.5	1480	2.9	1.3	1628	.	.	.
COc1ccc(/C=C/C(=O)N(C)c2ccccc2C(=O)O)cc1	1947	0.9	1755	17.3	-5.6	1335	.	.	.
CCn1c(=O)cc(OCC(=O)N2CCCC2)c2ccccc21	.	4.1	1703	8.6	1.9	.	.	.	.
CN(C)c1ccc(NC(=O)Oc2ccccc2)cc1	.	91.4*	2246*	15.2	58.4*	.	6.7	3.2	4.5
COc1cccc(-c2csc(N3CCN(C(=S)Nc4ccccc4Cl)CC3)n2)c1	.	3.9	1818	0.4	3.1	.	.	.	.
COc1cc(/C=C/C(=O)Nc2nc3ccc(S(=O)(=O)NC(C)C)cc3s2)cc(OC)c1OC	1944	1.3	1783	14.1	22.8*	1648	1.6	-1.4	-0.9
Cc1[nH]c2ccccc2c1SCC(=O)N1CCC(C)CC1	1569	3.7	1696	3.8	-2.2	1659	.	.	.
COc1ccc2nc(SC)c(C#N)cc2c1	2037	27.0*	1641	7.5	11.4	2738*	75.3*	57.7*	43.0*
CSc1ccccc1NC(=S)N/N=C/c1cccn1Cc1ccc(F)cc1	1695	1.0	1527	1.0	4.9	1513	.	.	.
c1csc(-c2cnc3ccccc3n2)c1	1778	2.2	1598	5.8	2.5	1571	.	.	.
CCn1cc(SCC(=O)N2CCOCC2)c2ccccc21	.	8.7	1544	1.0	9.1	.	.	.	.
COc1ccc(NC(=O)CSc2c3c(nc4ccccc24)CCCC3)c(OC)c1	2200	16.7	1985*	25.6*	27.4*	1880	25.8*	13.5	16.7
CCN(CC)c1ccc(NC(=O)c2ccccc2Br)cc1S(=O)(=O)Nc1ccccc1OC	1698	-4.1	1301	-6.9	-0.5	1617	.	.	.
O=C(CSc1ncnc2c1oc1ccccc12)NCc1ccco1	.	106.5*	3393*	91.5*	91.8*	.	64.7*	47.0*	43.9*
O=C(CSc1ccccc1)Nc1cc(S(=O)(=O)N2CCOCC2)ccc1N1CCOCC1	1708	0.6	1538	9.3	-2.0	1357	.	.	.
C#CCn1c(=NC(=O)c2sc3ccccc3c2Cl)sc2cc(S(N)(=O)=O)ccc21	2366*	15.8	2057*	13.4	32.9*	2062*	32.9*	21.5*	14.9
CCCCc1nc2sc3c(SCC(=O)NCc4ccco4)ncnc3c2c2c1CCC2	.	10.5	1710	22.0*	7.3	.	37.5*	26.2*	25.8*
COC(=O)c1c(NC(=O)COC(=O)c2ccc(C)s2)sc2c1CCCCC2	1447	0.5	1436	-0.8	6.9	1742	.	.	.
CCCCn1c(NC(=O)c2ccccc2Cl)c(C#N)c2nc3ccccc3nc21	.	23.1	1951	13.4	21.8	.	.	.	.
SMILES	SRC1 TRFRET art	PPARg SRC-3 ag	TR-FRET SRC-2 ct	PPARg SRC-1 ag	PPARg SRC-2 ag	SRC3 TRFRET art	PPARg SRC2 conf	PPARg SRC1 ag	PPARg SRC3 conf
COC(=O)c1ccc2c(=O)n(-c3ccccc3)c(=S)[nH]c2c1	1949	-0.3	1472	0.8	0.3	1579	.	.	.
COc1ccc(C2=NN(C(N)=S)C(c3ccccc3)C2)cc1 (configuration not stated)	3172*	29.1*	2602*	57.4*	53.3*	3054*	58.7*	48.1*	41.1*
CC(C)(C)c1ccc(C(=O)NC(=S)NNC(=O)c2cccs2)cc1	2055	26.0*	1584	8.8	14.7	1675	6.8	6.4	8.5
c1ccc(Sc2ncnc3c2oc2ccccc23)nc1	.	6.6	1640	2.2	15.3	.	.	.	.
Cc1ccc(Cl)cc1N1CCN(C(=O)Cc2ccc(-n3c(=O)[nH]c4ccsc4c3=O)cc2)CC1	1885	-2.7	1589	-0.1	7.2	1809	.	.	.
C=CCSC1=Nc2sccc2C2=NC(=O)CN12	.	10.9	1562	12.6	23.1*	.	9.0	8.4	7.3
Nc1ccc2c(c1)C(=O)C(=O)c1ccccc1-2	.	28.7*	1964	22.4*	32.1*	.	20.2	22.8*	11.6
CCN1CCN(C(=O)CSc2cc(=O)n(CC)c3ccccc23)CC1	.	41.3*	2006*	23.0*	43.6*	.	26.0*	17.0	18.1
O=C(Nc1cccc(NC(=O)c2ccc(Br)o2)n1)c1ccc(Br)o1	.	12.3	1847	19.1*	14.4	.	5.7	3.2	2.0
O=C(Nc1nnc(-c2cccnc2)o1)c1cccc(Cl)c1	1870	5.3	1522	4.8	3.1	1524	.	.	.
COc1c(F)c(F)c(C(=O)Nc2ccc3oc(-c4ccncc4)nc3c2)c(F)c1F	.	74.4*	1606	82.4*	3.4	.	71.2*	66.1*	48.6*
O=C1C2C3C=CC(CC3)C2C(=O)N1c1ccccc1[N+](=O)[O-] (configuration not stated)	1885	1.8	1796	3.9	5.6	1698	.	.	.
CCN(CC)c1ccc(/C=C2/C(=O)ON=C2C)cc1	2156	25.9*	1519	18.0	11.4	1737	15.2	10.8	14.1
Cc1ccc(C2C(C(=O)c3cccs3)=C(O)C(=O)N2c2nnc(C)s2)cc1 (configuration not stated)	2419*	6.8	2089*	22.9*	12.3	2078*	19.9	17.5	13.7
COc1ccc(CCCC(=O)N/N=C/c2ccccc2OC)cc1	1614	5.7	1490	2.9	-0.9	1586	.	.	.
Cc1cc2c(nc1C)CCCN2C[C@@H](C)O/N=C1/[C@H]2CCn3c(=O)n(-c4ccccc4)c(=O)n3[C@H]2[C@H](O)[C@@H]2O[C@H]12	1616	2.1	1469	6.9	6.2	1609	.	.	.
COc1nc(NCCO)nc(Nc2ccccc2F)n1	1702	1.1	1547	2.2	4.4	1540	.	.	.
CCOC(=O)C1CCN(C(=O)CSc2c3c(nc4ccccc24)CCC3)CC1	1938	9.5	1921	17.1	23.2*	1925	24.2*	12.8	13.5
